Measured values: PubChem BioAssay AID1159580 (chemical genetic matrix, 2015)
About 2,000 (36%) of roughly 5,500 compounds were called active. Not shown: some 18% with an inconclusive outcome. No stated cut-off is given here; in the data, active means normalized growth mostly below about 0.91 (no sharp cut-off); inconclusive means no clear call, values can overlap the other calls; inactive means mostly above about 0.92. The list shows a part of the results.

Experiment: chemical genetic growth profiling, strain panel (AID 1159580);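 further: tested at 20 µM; growth read once vehicle control cultures reached saturation at 30 °C; 1 = growth at the plate median or of vehicle wells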
Conditions: growth OD

Measured: normalized growth

CC(C)NC[C@H](O)COc1cccc2ccccc12
inactive: S. cerevisiae deletion strains, locus YJR066W, strain TOR1, stronger effect = lower value 0.996 | S. cerevisiae deletion strains, locus YKL009W, strain mrt4, stronger effect = lower value 1.03 | S. cerevisiae deletion strains, locus YKL068W, stronger effect = lower value 1.01 | S. cerevisiae deletion strains, locus YKL085W, strain MDH1 (second series), stronger effect = lower value 0.999 | S. cerevisiae deletion strains, locus YKL085W, strain MDH1, stronger effect = lower value 0.999 | S. cerevisiae deletion strains, locus YKL160W, strain elf1, stronger effect = lower value 0.992 | S. cerevisiae deletion strains, locus YKR001C, strain vps1, stronger effect = lower value 1.04 | S. cerevisiae deletion strains, locus YKR026C, strain gcn3, stronger effect = lower value 0.978 | S. cerevisiae deletion strains, locus YKR091W, strain srl3, stronger effect = lower value 0.99 | S. cerevisiae deletion strains, locus YLL001W, strain dnm1, stronger effect = lower value 0.98 | S. cerevisiae deletion strains, locus YLL026W, stronger effect = lower value 0.98 | S. cerevisiae deletion strains, locus YLL041C, strain sdh2, stronger effect = lower value 0.997 | S. cerevisiae deletion strains, locus YLR027C, strain aat2, stronger effect = lower value 0.987 | S. cerevisiae deletion strains, locus YLR039C, strain RIC1, stronger effect = lower value 1.05 | S. cerevisiae deletion strains, locus YLR058C, strain SHM2, stronger effect = lower value 1.01 | S. cerevisiae deletion strains, locus YLR102C, strain apc9, stronger effect = lower value 1.02 | S. cerevisiae deletion strains, locus YLR113W, strain HOG1, stronger effect = lower value 1 | S. cerevisiae deletion strains, locus YLR221C, strain rsa3, stronger effect = lower value 0.991 | S. cerevisiae deletion strains, locus YLR258W, strain gsy2, stronger effect = lower value 0.985 | S. cerevisiae deletion strains, locus YLR262C, strain YPT6 (second series), stronger effect = lower value 0.974 | S. cerevisiae deletion strains, locus YLR262C, strain YPT6, stronger effect = lower value 1.02 | S. cerevisiae deletion strains, locus YLR268W, strain sec22, stronger effect = lower value 1.01 | S. cerevisiae deletion strains, locus YLR320W, strain mms22, stronger effect = lower value 0.973 | S. cerevisiae deletion strains, locus YLR330W, strain CHS5, stronger effect = lower value 1.01 | S. cerevisiae deletion strains, locus YLR342W, strain FKS1 (second series), stronger effect = lower value 0.963 | S. cerevisiae deletion strains, locus YLR342W, strain FKS1, stronger effect = lower value 0.986 | S. cerevisiae deletion strains, locus YLR357W, strain rsc2, stronger effect = lower value 0.978 | S. cerevisiae deletion strains, locus YLR370C, strain arc18, stronger effect = lower value 0.999 | S. cerevisiae deletion strains, locus YLR371W, strain rom2, stronger effect = lower value 1.03 | S. cerevisiae deletion strains, locus YLR384C, strain iki3, stronger effect = lower value 0.963 | S. cerevisiae deletion strains, locus YLR418C, strain cdc73, stronger effect = lower value 1.02 | S. cerevisiae deletion strains, locus YML016C, strain PPZ1, stronger effect = lower value 1 | S. cerevisiae deletion strains, locus YML032C, strain rad52, stronger effect = lower value 0.997 | S. cerevisiae deletion strains, locus YML120C, strain ndi1, stronger effect = lower value 1 | S. cerevisiae deletion strains, locus YML124C, strain tub3, stronger effect = lower value 1.02 | S. cerevisiae deletion strains, locus YMR058W, strain fet3, stronger effect = lower value 0.995 | S. cerevisiae deletion strains, locus YMR078C, strain ctf18, stronger effect = lower value 1.03 | S. cerevisiae deletion strains, locus YMR125W, strain sto1, stronger effect = lower value 0.966 | S. cerevisiae deletion strains, locus YMR129W, stronger effect = lower value 0.988 | S. cerevisiae deletion strains, locus YMR205C, strain PFK2, stronger effect = lower value 0.971 | S. cerevisiae deletion strains, locus YMR223W, strain ubp8, stronger effect = lower value 1.06 | S. cerevisiae deletion strains, locus YMR231W, strain pep5, stronger effect = lower value 0.988 | S. cerevisiae deletion strains, locus YMR263W, strain SAP30, stronger effect = lower value 1.01 | S. cerevisiae deletion strains, locus YMR307W, strain GAS1, stronger effect = lower value 1.06 | S. cerevisiae deletion strains, locus YNL067W, strain RPL9B, stronger effect = lower value 1.03 | S. cerevisiae deletion strains, locus YNL071W, strain lat1, stronger effect = lower value 0.997 | S. cerevisiae deletion strains, locus YNL183C, strain NPR1, stronger effect = lower value 0.995 | S. cerevisiae deletion strains, locus YNL209W, strain ssb2, stronger effect = lower value 0.987 | S. cerevisiae deletion strains, locus YNL233W, strain BNI4, stronger effect = lower value 1.02 | S. cerevisiae deletion strains, locus YNL248C, strain rpa49, stronger effect = lower value 0.989 | S. cerevisiae deletion strains, locus YNL250W, strain rad50, stronger effect = lower value 1.04 | S. cerevisiae deletion strains, locus YNL271C, strain bni1, stronger effect = lower value 1.02 | S. cerevisiae deletion strains, locus YNL298W, strain CLA4, stronger effect = lower value 1.01 | S. cerevisiae deletion strains, locus YNL307C, strain MCK1, stronger effect = lower value 1.02 | S. cerevisiae deletion strains, locus YNL322C, strain KRE1 (second series), stronger effect = lower value 0.977 | S. cerevisiae deletion strains, locus YNL322C, strain KRE1, stronger effect = lower value 1.01 | S. cerevisiae deletion strains, locus YNR049C, strain mso1, stronger effect = lower value 0.989 | S. cerevisiae deletion strains, locus YNR052C, strain pop2, stronger effect = lower value 1.01 | S. cerevisiae deletion strains, locus YOL012C, strain htz1 0.826 | S. cerevisiae deletion strains, locus YOL147C, strain pex11, stronger effect = lower value 1.02 | S. cerevisiae deletion strains, locus YOR001W, strain rrp6, stronger effect = lower value 0.994 | S. cerevisiae deletion strains, locus YOR061W, strain CKA2, stronger effect = lower value 1 | S. cerevisiae deletion strains, locus YOR069W, strain VPS5, stronger effect = lower value 1.01 | S. cerevisiae deletion strains, locus YOR070C, strain gyp1, stronger effect = lower value 0.998 | S. cerevisiae deletion strains, locus YOR080W, strain dia2, stronger effect = lower value 0.977 | S. cerevisiae deletion strains, locus YOR083W, strain WHI5, stronger effect = lower value 1.01 | S. cerevisiae deletion strains, locus YOR106W, strain vam3, stronger effect = lower value 0.997 | S. cerevisiae deletion strains, locus YOR136W, strain idh2, stronger effect = lower value 1.03 | S. cerevisiae deletion strains, locus YOR144C, strain elg1, stronger effect = lower value 1.02 | S. cerevisiae deletion strains, locus YOR184W, strain ser1, stronger effect = lower value 1.03 | S. cerevisiae deletion strains, locus YOR231W, strain MKK1, stronger effect = lower value 1.02 | S. cerevisiae deletion strains, locus YOR265W, strain rbl2, stronger effect = lower value 0.988 | S. cerevisiae deletion strains, locus YOR270C, strain vph1, stronger effect = lower value 1.03 | S. cerevisiae deletion strains, locus YOR290C, strain snf2, stronger effect = lower value 0.988 | S. cerevisiae deletion strains, locus YOR316C, strain cot1, stronger effect = lower value 1.03 | S. cerevisiae deletion strains, locus YPL051W, strain arl3, stronger effect = lower value 0.993 | S. cerevisiae deletion strains, locus YPL055C, strain LGE1, stronger effect = lower value 1.02 | S. cerevisiae deletion strains, locus YPL078C, strain atp4, stronger effect = lower value 1.01 | S. cerevisiae deletion strains, locus YPL106C, strain sse1, stronger effect = lower value 0.98 | S. cerevisiae deletion strains, locus YPL240C, strain hsp82, stronger effect = lower value 0.999 | S. cerevisiae deletion strains, locus YPL241C, strain CIN2, stronger effect = lower value 1.01 | S. cerevisiae deletion strains, locus YPL256C, strain CLN2, stronger effect = lower value 1.07 | S. cerevisiae deletion strains, locus YPR119W, strain clb2, stronger effect = lower value 1.03 | S. cerevisiae deletion strains, locus YPR141C, strain kar3, stronger effect = lower value 1.02 | S. cerevisiae deletion strains, locus YPR163C, strain tif3, stronger effect = lower value 1.02 | S. cerevisiae deletion strains, locus YPR167C, strain met16, stronger effect = lower value 1.03 | S. cerevisiae deletion strains, strain wtn01, stronger effect = lower value 1.01 | S. cerevisiae strains, strain wild type, stronger effect = lower value 1.01
